From PubChem BioAssay AID624296 (National Center for Advancing Translational Sciences (NCATS), 2012)
Screen size: about 350,000 compounds; about 9,900 (2.8%) were called active. Inconclusive results (about 15%) are left out. The sample holds actives, similar compounds and a random draw of the others, so the mix is not that of the screen. Calls follow the shape of the dose curve; as a rule, active = well fitted activation curve with a large enough effect; inconclusive = small, poorly fitted or top-dose-only effect; inactive = no such curve, though single readings can be large or run the other way.

Experiment: A quantitative high throughput screen for small molecules that induce DNA re-replication in MCF 10a normal breast cells. Also: nearly all actives have a fitted effect of over 50% in size. As to activity, positive = re-replication: % of control where 0% means no effect.
Settings: MCF 10A DNA re-replication, Hoechst nuclear intensity, 48 h; series mostly up to 46.1 µM; activity, positive = re-replication: at the top concentration
Potency is read from the fitted curve at half-maximal effect.

SMILES	activity, positive = re-replication	Potency
C#CCOCCOCCOCCNc1nc(N2CCN(C(=O)Cn3cc(CCCCN)nn3)CC2)nc(N2CCN(C(=O)[C@H](CCCCN)n3cc(CCC(=O)O)nn3)CC2)n1	2.8% (inactive)	–
O=C(/C=C/c1ccc([N+](=O)[O-])o1)NNC(=O)c1ccc(F)cc1	–	9.2 µM (active)
CCN(C(=O)COC(=O)Cc1c(F)cccc1Cl)c1c(N)n(Cc2ccccc2)c(=O)[nH]c1=O	-0.793% (inactive)	–
CC[C@]12c3[nH]c4ccc(Cl)cc4c3CCN1C(=O)[C@@H](CC(=O)NCCCOC)C[C@@H]2C(=O)N1CCN(C(=O)C2CC2)CC1	-0.182% (inactive)	–
Cc1cccc(NC(=O)/C(=C\c2ccco2)NC(=O)c2ccccc2)c1	4.86% (inactive)	–
Cc1cc(C)n(-c2ccc(Cl)c(C(=O)O)n2)n1	3.83% (inactive)	–
O=[N+]([O-])c1cc2ccccc2nc1-c1ccccc1	5.75% (inactive)	–
CN(CC(=O)Nc1ccc(F)cc1)C(=O)c1ccc(-c2ccc(Cl)cc2)o1	1.65% (inactive)	–
CCc1c(Nc2ccccc2C)nc(N)[nH]c1=O	-6.06% (inactive)	–
COc1cc(/C=N/NC(=S)Nc2cccnc2)cc(OC)c1O	7.2% (inactive)	–
O=C(COC(=O)CNC(=O)C1CCCCC1)NCc1ccccc1	-4.63% (inactive)	–
O=S(=O)(c1ccccc1)N(CC(O)CN1CCCCC1)c1ccccc1 (configuration not stated)	4.96% (inactive)	–
O=C(CCn1c(=O)[nH]c2ccccc2c1=O)NCCCN1CCN(c2cccc(Cl)c2)CC1	1.02% (inactive)	–
Cc1cccc(NC(=O)c2ccc3c(=O)n(CC4CCCO4)c(=S)[nH]c3c2)c1 (configuration not stated)	2.75% (inactive)	–
CCc1nnc(NC(=O)CCCSc2nc3ccccc3[nH]2)s1	0.183% (inactive)	–
C#CCOCCOCCOCCNc1nc(N2CCOCC2)nc(N2CCN(C(=O)[C@H](Cc3ccc(O)cc3)n3cc(CCO)nn3)CC2)n1	9.82% (inactive)	–
O=C(Nc1cccc(S(=O)(=O)N2CCCCC2)c1)c1ccc2c(c1)OCO2	-37.9% (inactive)	–
CC(=O)NC12CC3CC(C1)CC(C(=O)N1CCN(S(=O)(=O)c4cccs4)CC1)(C3)C2	5.55% (inactive)	–
O=C(/C=C/c1cccc(C(F)(F)F)c1)N1CCN(c2ccccn2)CC1	–	9.2 µM (active)
CCN(CC)c1ccc(NC(=O)c2ccc(Cl)nc2)cc1	–	5.8 µM (active)
O=C(C1Cc2ccccc2CN1C(=O)c1ccco1)N1CCN(c2ccccc2)CC1 (configuration not stated)	7.91% (inactive)	–
CC(C)(O)C(=O)NN(C(=O)c1ccccc1)c1cccc(Br)c1	0.0132% (inactive)	–
COC(=O)COc1cccc2c(=O)n(CC(=O)NCc3ccccc3)ccc12	–	2.59 µM (active)
O=C(C/C(=N\NC(=O)c1ccccc1Br)C(F)(F)F)c1cccs1	–	11.6 µM (active)
COc1ccc(S(=O)(=O)Nc2ccc3oc(C)c(C(C)=O)c3c2)cc1	–	5.17 µM (active)

SMILES	activity, positive = re-replication	Potency
COc1ccc(C2(CNC(=O)Cc3ccc(OC)c(OC)c3)CCCC2)cc1	3.5% (inactive)	–
COc1cc(OC)cc(C(=O)N[C@H](C(=O)NNC(=O)c2ccc(Br)cc2)C(C)C)c1	-33.2% (inactive)	–
O=C1CCC/C=C\C[C@@H](CC(=O)N(CCO)Cc2ccccc2)C(=O)NCCO1	-0.188% (inactive)	–
O=C(C(Cl)Cl)N1CCN(c2ccccn2)CC1	-1.55% (inactive)	–
Cc1cccc(C)c1Nc1nnc(SCC(=O)NCCCN2CCCC2=O)s1	-0.211% (inactive)	–
C[C@]12CC[C@H](O)CC1=CCC1C2CC[C@@]2(C)C1CC[C@@H]2NC(=O)CCC(=O)O (some centres not stated)	-1.85% (inactive)	–
Cc1ccc(OCCCC(=O)Nc2ccc3c(c2)OCCO3)cc1	-1.53% (inactive)	–
O=C(NCCCN1CCOCC1)c1cn(-c2ccccc2)nc1-c1ccc(F)cc1	10.2% (inactive)	–
COc1cccc(/C=N/Nc2ncc(C(F)(F)F)cc2Cl)c1O	–	1.46 µM (active)
N#Cc1c(-c2ccccc2)cc(-c2ccccc2)nc1SCC(=O)O	-3.28% (inactive)	–
CCN1C[C@@H]2[C@@H]3C(=O)N(Cc4ccccc4)C(=O)[C@@H]3[C@](Cc3ccccc3)(C(=O)OC)N2C1=NC1CCCCC1	-4.94% (inactive)	–
CCn1nnc2cc(C(=O)Nc3ccc(C(=O)OC(C)C)cc3)ccc21	12.4% (inactive)	–
CC(C)Cn1c(SCC(=O)Nc2ccc(Cl)cc2F)nc(O)cc1=O	4.29% (inactive)	–
CN(C)/N=C/c1cn(-c2ccccc2)nc1-c1cccnc1	0.925% (inactive)	–
CC(=O)N/N=C/c1cc2c(cc1[N+](=O)[O-])OCO2	-33.2% (inactive)	–
C=CCNC(=O)c1csc(-c2ccccc2)n1	-2.88% (inactive)	–
C/C(=N\NC(=O)c1cc(-c2ccc(O)cc2)nc2ccccc12)c1cccnc1	4.37% (inactive)	–
CCC(=O)Nc1ccc(C(=O)Nc2cccc(OC)c2)cc1	-24% (inactive)	–
COc1ccc(OC)c(/C(C)=N\NC(=O)c2cc3cc(Cl)ccc3n2C)c1	–	14.6 µM (active)
CC(=O)Nc1ccc(NC(=O)C(C)OC(=O)c2ccccc2C(=O)c2ccc(Cl)c([N+](=O)[O-])c2)cc1 (configuration not stated)	–	16.4 µM (active)
O=C(CC(=O)c1cccnc1)c1ccccc1	1.86% (inactive)	–
O=C(COc1ccccc1F)NNC(=O)c1cc(Br)ccc1Cl	-8.12% (inactive)	–
Cc1ccc(S(=O)(=O)N(C)CC(=O)NCC(c2ccc(F)cc2)N2CCOCC2)cc1 (configuration not stated)	-1.57% (inactive)	–
CCOC(=O)CCCCCC(=O)Nc1ccc2c(c1)CC(=O)N([C@@H](C)CO)C[C@H](C)[C@@H](CN(C)Cc1ccccc1)O2	-21.7% (inactive)	–
CC(=O)Nc1ccc(NC(=O)CCCNC(=O)c2ccc(Cl)cc2)cc1	4.76% (inactive)	–

SMILES	activity, positive = re-replication	Potency
CCC(C)CCN1CCN=C1N(C)C (configuration not stated)	23.5% (inactive)	–
CCOc1cc(/C=C/C(=O)OCC(=O)NCCN2C(=O)CSC2=O)ccc1OCC(C)C	-2.28% (inactive)	–
CC(NC(=O)COC(=O)CCC(=O)c1ccc(Cl)cc1)c1ccccc1 (configuration not stated)	0.61% (inactive)	–
COc1cc(C(=O)NCC2(c3ccccc3)CCCC2)ccc1OC(C)C	15.2% (inactive)	–
COc1ccc2oc(N)nc2c1	0.24% (inactive)	–
Cc1cc(N2C(=O)C(O)=C(C(=O)c3ccc(C)o3)C2c2ccc(OCc3ccccc3)cc2)no1 (configuration not stated)	–	20.6 µM (active)
CC(=O)c1ccc(S(=O)(=O)NCCC(=O)N2CCN(c3ccccn3)CC2)cc1	-6.67% (inactive)	–
Cc1cccc(C(=O)OCC(=O)NC(C)C2CC3CCC2C3)c1O (configuration not stated)	-1.59% (inactive)	–
C/C(=N\Nc1ccc(Cl)nn1)c1ccccc1O	-5.86% (inactive)	–
COc1ccc(CNc2ncnc3ccccc23)cc1	-0.72% (inactive)	–
CCc1ccccc1OCC(=O)Nc1ccc(C)c(S(=O)(=O)N2CCCCCC2)c1	3.74% (inactive)	–
O=C(N/N=C/c1cccnc1)c1cc2ccccc2cc1O	-15.4% (inactive)	–
COc1ccccc1-c1nc(C#N)c(N2CCC(C(N)=O)CC2)o1	1.76% (inactive)	–
O=C(N/N=C\c1cc2c(cc1Cl)OCO2)c1ccc(Br)s1	–	5.8 µM (active)
CCN(CC)S(=O)(=O)c1ccc(Cl)c(NC(=O)c2ccncc2)c1	0.731% (inactive)	–
CCOC(=O)C1CCN(C(=O)CN2C(=O)NC(C)(c3ccc4cc(OC)ccc4c3)C2=O)CC1 (configuration not stated)	13.8% (inactive)	–
S=C(NCc1ccco1)NCc1ccccc1Cl	2.77% (inactive)	–
CN(C(=O)c1cccc(NC(=O)C2CCN(C(=O)OC(C)(C)C)CC2)c1)C1CCC1	0.942% (inactive)	–
O=C(COC(=O)c1cc(S(=O)(=O)N2CCOCC2)ccc1F)NC1CC1	-0.372% (inactive)	–
COC(=O)Cc1c(-c2[nH]c3ccccc3c2CC(=O)OC)[nH]c2ccccc12	16% (inactive)	–
CC[C@]12c3[nH]c4ccc(OC)cc4c3CCN1C(=O)C(CC(=O)NCCN1CCOCC1)C[C@@H]2C(=O)N1CCN(C(=O)C2CC2)CC1 (some centres not stated)	1.05% (inactive)	–
COC(OC)c1ccnc(SCc2ccccc2Cl)n1	2.9% (inactive)	–
COc1ccc(CNC(=O)COC(=O)C2=Cc3ccccc3OC2)cc1	–	18.4 µM (active)
CSc1ccc(/C=N/NC(=O)c2cccc(Cl)c2)cc1	-1.93% (inactive)	–
Nc1cc(=O)n(Cc2ccccc2)c(=O)n1Cc1ccccc1	4.05% (inactive)	–

SMILES	activity, positive = re-replication	Potency
Cc1ccc(C(=O)O)c(NC=O)c1OCc1ccccc1	0.724% (inactive)	–
CCOC(=O)Cc1csc(SCC(=O)Nc2ccc(C)cc2F)n1	2.76% (inactive)	–
COC(=O)c1ccc(CNC(=O)Cn2cc(C)c(=O)[nH]c2=O)cc1	-0.64% (inactive)	–
Cc1ccc(Cn2c(=N)c(S(=O)(=O)c3ccc(C)cc3)cc3c(=O)n4ccccc4nc32)cc1	–	5.8 µM (active)
CC(Nc1ccc([N+](=O)[O-])cc1[N+](=O)[O-])c1ccccc1 (configuration not stated)	24.8% (inactive)	–
O=C(c1cc2ccccc2o1)N1CCN(S(=O)(=O)c2ccc(Cl)s2)CC1	14.5% (inactive)	–
COc1cnn(-c2ccc([N+](=O)[O-])cc2)c(=O)c1Cl	–	18.4 µM (active)
CCc1ccccc1OCC(=O)Nc1ccc2c(c1)OCCO2	3.44% (inactive)	–
CCCN1CCn2c3c(c4cc(Br)ccc42)CCCC31 (configuration not stated)	–	23.1 µM (active)
Cc1cccn2c(=O)c3cc(C(=O)NCC4CCCO4)c(=N)n(Cc4ccc(F)cc4)c3nc12 (configuration not stated)	–	1.84 µM (active)
Cc1csc(NC(=O)c2ccc(C)s2)n1	21.9% (inactive)	–
C[C@@H]1NS(=O)(=O)c2cc(Cl)ccc2O[C@@H]1c1ccccc1	2.32% (inactive)	–
COc1ccc2nc(SCC(=O)Nc3c(C)cc(C)cc3C)[nH]c2c1	-1.39% (inactive)	–
C[C@H](NC(=O)c1[nH]cnc1C(=O)Nc1nccs1)c1ccccc1	5.81% (inactive)	–
Cc1nnnn1/C(=C\c1ccccc1)C(=O)OCC(=O)N1CC2(C)CC1CC(C)(C)C2 (configuration not stated)	–	16.4 µM (active)
COc1ccc(OC)c(CN2CCN(C(=O)CNC(=O)c3cc(C)cc(C)c3)CC2)c1	15% (inactive)	–
S=c1[nH]nc(-c2cccnc2)n1/N=C/C(Cl)=C\c1ccccc1	–	13 µM (active)
Cc1onc(-c2c(F)cccc2Cl)c1C(=O)Nc1cccc(S(=O)(=O)N2CCCCC2)c1	–	14.6 µM (active)
CN(/N=C/c1ccccc1)C(=S)c1ccccc1	0.402% (inactive)	–
O=C(O)C(=Cc1ccccc1[N+](=O)[O-])c1ccccc1	-1.41% (inactive)	–
CCCCCOc1ccc(/C=C/C(=O)NCCc2nc3ccccc3[nH]2)cc1OC	–	20.6 µM (active)
CCN1CCN(C(=O)c2ccccc2N(C)S(=O)(=O)c2ccc(C)cc2)CC1	-2% (inactive)	–
